# CHT PAM = allosterically activates the human high affinity choline transporter; 0.49% of 310,000 active; Q9GZV3; B-score at 10 µM; CHT-expressing cells, membrane potential dye, choline EC20; hits give high values; LV-AA mutant CHT in HEK293 cells;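 active = initial fluorescence not abnormally high and integrated response B-score, plate-corrected, over 3 SD above library mean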
# ANO1 block = mouse TMEM16A channel inhibition, primary screen. 1.2% of 310,000 active. AID 588511. Q8BHY3. normalized B-score (activity score, 25-100; higher = stronger inhibition) at 10 µM. HEK293 TMEM16A/YFP iodide influx fluorescence, ionomycin;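 active = ratio plate-corrected score three or more library SD toward inhibition, starting fluorescence score within five deviations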;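 note: score derived from kinetic fluorescence span divided by baseline fluorescence per well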
# Target sequence (Q8BHY3 whole entry, looked up): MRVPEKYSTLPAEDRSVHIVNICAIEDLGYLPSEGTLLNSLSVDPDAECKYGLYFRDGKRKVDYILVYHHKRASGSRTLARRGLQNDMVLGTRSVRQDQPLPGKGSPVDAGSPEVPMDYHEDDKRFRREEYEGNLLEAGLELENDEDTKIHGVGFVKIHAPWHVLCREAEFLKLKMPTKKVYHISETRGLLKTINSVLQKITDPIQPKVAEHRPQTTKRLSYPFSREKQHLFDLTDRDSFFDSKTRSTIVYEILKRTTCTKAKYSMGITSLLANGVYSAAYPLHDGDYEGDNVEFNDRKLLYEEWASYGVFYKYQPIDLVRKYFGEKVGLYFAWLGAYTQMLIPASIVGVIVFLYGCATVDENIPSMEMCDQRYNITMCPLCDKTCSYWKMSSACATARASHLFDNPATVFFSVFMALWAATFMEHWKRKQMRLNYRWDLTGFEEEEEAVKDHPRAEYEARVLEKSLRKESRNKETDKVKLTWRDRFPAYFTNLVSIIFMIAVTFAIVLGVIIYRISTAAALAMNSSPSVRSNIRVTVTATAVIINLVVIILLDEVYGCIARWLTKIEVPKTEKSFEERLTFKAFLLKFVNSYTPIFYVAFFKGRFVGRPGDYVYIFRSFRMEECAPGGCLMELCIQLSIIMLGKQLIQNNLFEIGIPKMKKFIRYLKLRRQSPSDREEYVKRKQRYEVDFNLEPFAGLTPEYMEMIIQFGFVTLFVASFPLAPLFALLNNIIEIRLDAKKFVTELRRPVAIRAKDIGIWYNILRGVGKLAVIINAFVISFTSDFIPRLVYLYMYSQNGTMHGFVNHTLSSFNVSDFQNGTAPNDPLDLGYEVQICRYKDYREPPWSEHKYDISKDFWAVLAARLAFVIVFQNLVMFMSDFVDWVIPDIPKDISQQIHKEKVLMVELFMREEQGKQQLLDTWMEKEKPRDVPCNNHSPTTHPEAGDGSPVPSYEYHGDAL
# IDE act = IDE (human) activation, cell-based; P14735; HEK cells, FAbeta-B cleavage, fluorescence polarization; 0% vehicle, 100% cell-free pure enzyme wells; activation, % at 5.96 µM; 0.073% of 340,000 active;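 active = activation above the mean of all tested compounds plus 3 SD, set per screening campaign, cut at about 17% in these data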
# IDE cell inh = cellular human IDE inhibition; P14735; HEK cells, FAbetaB cleavage, fluorescence polarization; inhibition, % at 5.59 µM; 0.41% of 320,000 active; AID 434962;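 active = percent inhibition above the average of all tested compounds plus 3 SD, set per screening campaign, cut at about 16% in these data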;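 note: IDE supplied by intact live HEK cells; FP after avidin binding of uncleaved biotin substrate so inhibition keeps polarization high; 0% = DMSO wells and 100% = 60 µM reference IDE inhibitor Ii1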
# TMEM16A act = mouse TMEM16A channel activation, primary screen; AID 623877; 0.3% of 340,000 active; B-score at 10 µM; Q8BHY3; HEK293 TMEM16A/YFP-H148Q/I152L, iodide quench fluorescence; hits give low values;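 active = fluorescence-ratio B-score plate-corrected deviation score at least 3 library SD below zero, with starting fluorescence score within 5 deviations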;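 note: channel opened by trigger with iodide after compound preincubation; score built on the fluorescence ratio of max minus min over baseline; more negative score means more quench and so TMEM16A activation or potentiation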
# CHT block = inhibitors of human choline transporter CHT; CHT-expressing cells, membrane potential dye, choline response; hits give low values; B-score at 10 µM; 0.86% of 310,000 active; AID 488975;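 active = B-score over 3 SD under the library average, and starting fluorescence ratio not unusually high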;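 note: choline stimulus applied at its EC90 after an EC20 pre-addition; B-score computed on integrated fluorescence ratio after choline addition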
# CHT act confirm = confirmation of human choline transporter (CHT) activators. shares compounds with CHT PAM. CHT-expressing cells, membrane potential dye fluorescence (FDSS); % of choline EC20–EC90 response window; HEK293 expressing CHT LV-AA mutant; choline added at its EC20. activation, % at 10 µM. 91% of 2,500 active;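 active = primary screen active, with duplicate mean activation above negative control mean plus 3 SD, cut at about 11% in these data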
# HEK293 MP dye = counter-screen for CHT activators: effect in parental HEK293 cells. shares compounds with CHT PAM. membrane potential dye fluorescence (FDSS); measured after EC20 choline addition. ratio readout change at 10 µM, hits read low. 62% of 2,500 active. AID 623908;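 active = duplicate-averaged ratio beyond 3 SD from buffer wells, up or down, though filed actives are nearly all decreases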
# * hit, by the source's call; i = inactive; / = not tested or not shown. Only some compounds are listed: those with a hit (about 2.7% of all), similar ones and a draw of the others.
SMILES,CHT PAM,ANO1 block,IDE act,IDE cell inh,TMEM16A act,CHT block,CHT act confirm,HEK293 MP dye
Cn1nnc2c[n+](CC(=O)c3ccc(Cl)cc3)cc(Br)c21,i,i,/,-1.2,i,i,59.1*,-88.5*
O=C(CCN1CCN(c2ccccc2)CC1)NNC(=O)Cc1ccc(Br)cc1,/,/,-3.0,/,i,/,/,/
NC(=O)c1cc(S(=O)(=O)Nc2ccc(OC(F)(F)F)cc2)cs1,i,i,0.1,0.8,i,i,/,/
CN(C)c1ccc(/C=N/NC(=O)C(=O)/C=C2\NC3(CCCC3)Cc3ccccc32)cc1,6.68*,i,-7.5,5.5,i,i,-0.2,i
CN(C)CC1CCCCC1C1(O)c2ccccc2CSc2sccc21 (centres undefined),i,i,4.8,0.5,i,i,13.3*,i
Cc1ccc(N2C(=O)C3C4CCC(O4)C3C2=O)c(OC(F)F)c1 (centres undefined),/,/,6.7,0.6,i,/,/,/
CCOC(=O)c1sc2nc3c(SCC(=O)O)cc(C(=O)c4ccccc4O)cn3c(=O)c2c1C,i,i,7.2,-0.1,i,i,/,/
CC(=O)Nc1ccc(SCc2csc(C)n2)cc1,i,i,-1.3,4.1,i,i,/,/
COc1ccccc1CNc1cc(CSc2ccc(Cl)cc2)nc(C)n1,i,25*,2.1,-2.5,i,i,22.7*,i
Cc1c(C(=O)Nc2nc3ccccc3[nH]2)oc2ccccc12,i,i,-5.0,-4.5,i,i,/,/
CN1CCN(c2c(F)cc3c(=O)c(C(=O)O)cn4c3c2SCC4)CC1,9.9*,i,-0.8,-2.7,i,i,23.4*,-69.3*
COc1ccc(CN2C(=O)c3cccnc3C2=O)cc1S(=O)(=O)N1CCOc2ccc(Cl)cc21,i,i,4.9,6.0,i,i,/,/
CC(C)(C)OC(=O)N[C@H](C(=O)OC(C)(C)C)c1ccc2c(c1)OCO2,/,/,-0.5,5.0,i,/,/,/
COc1ccc(CCNCc2ccc(OCc3ccc(Cl)nc3)c(OC)c2)cc1OC,7.79*,i,3.8,3.0,i,i,36.8*,i
Cn1c(=O)[nH]c(=O)c2c1nc(SCCN1CCCCC1)n2CCCc1ccccc1,i,i,-12.2,2.8,i,i,52.7*,-54.2*
COc1cccc(C(=O)C2CCCN(Cc3cccn3-c3ccccn3)C2)c1 (centres undefined),9.65*,i,-3.2,4.7,i,i,45.7*,-25.6*
COc1ccc(Cl)cc1NC(=O)CN(C)C(=O)CCc1nc2ccccc2c(=O)[nH]1,/,/,3.1,-1.8,i,/,/,/
CN(Cc1ccccc1F)C(=O)CN1C(=O)NC2(CCc3ccccc32)C1=O (centres undefined),/,/,3.2,/,i,/,/,/
CCCCN(CCCC)CCNC(=O)CSCc1ccc(C)cc1,i,i,-1.2,-2.4,i,i,35.3*,i
O=C(CC(=O)c1ccccc1O)c1cccc(F)c1,i,i,6.7,1.2,i,i,/,/
O=S(=O)(c1cccc(Br)c1)N1CCN(c2ccnc3cc(Cl)ccc23)CC1,i,i,-19.4,14.0,i,i,/,/
O=C(CCCN1CCC(O)(c2ccc(Br)cc2)CC1)c1ccc(F)cc1,i,i,3.0,-2.9,i,i,60.1*,i
CCc1nc2nc(C)c(NS(=O)(=O)c3ccc(C)c(C)c3)c(=O)n2[nH]1,i,i,2.4,6.5,i,i,/,/
Cc1cccc(N2CCN(C(c3ccncc3)c3nnnn3C(C)(C)C)CC2)c1C (centres undefined),i,i,-3.5,3.9,i,i,29.3*,i
Cn1c(=O)[nH]c(=O)c2c1nc(SCCN1CCCCC1)n2Cc1ccccc1,9.92*,i,0.7,2.7,i,i,57.9*,-60.9*
SMILES,CHT PAM,ANO1 block,IDE act,IDE cell inh,TMEM16A act,CHT block,CHT act confirm,HEK293 MP dye
CN(C)c1ccc(C(=O)Nc2nc3c(s2)CCCC3)cc1,i,i,4.2,-0.8,i,i,/,/
CN(CCO)S(=O)(=O)c1ccc2c(c1)C(=NNC(N)=O)c1cc(S(=O)(=O)N(C)CCO)ccc1-2,8.21*,i,0.1,0.2,i,i,41.6*,-42.8*
O=C(c1ccc(CS(=O)c2ccccc2Cl)o1)N1CCN(c2ccccc2)CC1 (centres undefined),6.36*,i,0.1,2.9,i,i,16.6*,i
Cc1ccc2c(c1)-n1c(nc3ccc(C)cc3c1=O)C(Cc1ccccc1)NC2=O (centres undefined),/,/,/,2.5,/,/,/,/
CCOC(=O)c1cnc2ccc(C(=O)OC)cc2c1Nc1cccc(C(=O)O)c1,10.7*,i,2.3,3.8,i,i,74.8*,-74.4*
COCC(=O)N(C)c1nnc(-c2ccc([N+](=O)[O-])cc2)s1,i,i,-0.8,-3.6,i,i,40.8*,-46.7*
Cc1nn(-c2ccccc2)c(C)c1NC(=O)COc1ccc([N+](=O)[O-])cc1,i,i,4.7,6.0,i,i,/,/
CCOc1ccc(Br)cc1S(=O)(=O)N1CCC(C(N)=O)CC1,i,i,7.2,-0.9,i,i,/,/
NC(=O)c1cc(Cl)ccc1OCC(=O)NC1CC1,/,/,1.8,-2.4,i,/,/,/
COc1ccc(Br)cc1/C=C/C(=O)NC(=S)Nc1ccc(Cl)c(C(=O)O)c1,i,i,-5.2,4.5,i,i,/,/
Cc1cc(C[n+]2ccsc2N)c2ncccc2c1,i,i,-1.0,7.1,i,i,43.2*,-52.5*
CCOC(=O)c1ccc2ncc(C(=O)OCC)c(NCCN(C)C)c2c1,i,i,-0.1,-3.8,i,i,35.8*,-36.4*
Cc1ccc(-c2cc[n+](Cc3ccccc3)cc2)cc1,6.68*,i,0.7,3.2,i,i,57.6*,-42.1*
CCOc1ccc(C(C)=O)cc1COc1ccc(C)nc1[N+](=O)[O-],i,i,-0.2,-2.3,i,i,/,/

# Bioassay records: PubChem, several laboratories
